PubChem BioAssay AID1159580 (chemical genetic matrix, 2015)
Values joined by “and” are separate entries in the source; they are usually repeats but may differ in a detail not shown here. Equal entries are not always repeated. In all, about 5,500 compounds went through this assay and about 2,000 (36%) were called active. Inconclusive results (about 18%) are left out. Rule as the data show it: active = normalized growth mostly below about 0.91 (no sharp cut-off); inconclusive = no clear call, values can overlap the other calls; inactive = mostly above about 0.92. Some of the results follow.

Experiment: chemical genetic growth profiling, strain panel (AID 1159580);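 also: tested at 20 µM; growth read once vehicle control cultures reached saturation at 30 °C; 1 = growth at the plate median or of vehicle wells; lower values mean less growth of the strain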
Conditions: S. cerevisiae deletion strains, growth OD

Measured: normalized growth

CC1(C)C(=O)[C@@H]2O[C@@H]2[C@@]2(C)C1C[C@@H](O)[C@]1(C)C2CC[C@@]2(C)[C@H](c3ccoc3)OC(=O)C3OC321 (stereo partly specified)
inactive: locus YAL021C, strain ccr4, stronger effect = lower value 0.981 | locus YAL026C, strain drs2, stronger effect = lower value 0.969 | locus YAL030W, strain snc1, stronger effect = lower value 0.982 | locus YBL061C, strain skt5, stronger effect = lower value 0.989 | locus YBR009C, strain hhf1, stronger effect = lower value 1 | locus YBR021W, strain FUR4, stronger effect = lower value 0.965 | locus YBR023C, strain chs3, stronger effect = lower value 0.998 | locus YBR171W, strain sec66, stronger effect = lower value 0.994 | locus YBR229C, strain ROT2, stronger effect = lower value 1 | locus YBR231C, strain swc5, stronger effect = lower value 0.995 | locus YBR279W, strain paf1, stronger effect = lower value 0.987 | locus YCL011C, strain gbp2, stronger effect = lower value 0.999 | locus YCL016C, strain dcc1, stronger effect = lower value 0.997 | locus YCL029C, strain bik1, stronger effect = lower value 0.988 | locus YCL061C, strain MRC1, stronger effect = lower value 1.01 | locus YCL069W, strain vba3, stronger effect = lower value 0.999 | locus YCR088W, strain abp1, stronger effect = lower value 1 | locus YDL005C, strain med2, stronger effect = lower value 0.987 | locus YDL035C, strain GPR1, stronger effect = lower value 0.998 | locus YDL040C, strain nat1, stronger effect = lower value 0.998 | locus YDL074C, strain BRE1, stronger effect = lower value 0.972 | locus YDL101C, strain DUN1, stronger effect = lower value 1 | locus YDL134C, strain PPH21, stronger effect = lower value 0.989 | locus YDL185W, strain tfp1, stronger effect = lower value 0.997 | locus YDL192W, strain arf1, stronger effect = lower value 0.988 | locus YDR001C, strain nth1, stronger effect = lower value 1 | locus YDR069C, strain doa4, stronger effect = lower value 0.999 | locus YDR101C, strain arx1, stronger effect = lower value 0.971 | locus YDR137W, strain rgp1, stronger effect = lower value 1 | locus YDR150W, strain NUM1, stronger effect = lower value 1 | locus YDR159W, strain sac3, stronger effect = lower value 0.998 | locus YDR162C, strain NBP2, stronger effect = lower value 1 | locus YDR195W, strain ref2 0.989 | locus YDR297W, strain sur2, stronger effect = lower value 0.99 | locus YDR318W, strain mcm21, stronger effect = lower value 0.974 | locus YDR334W, strain swr1, stronger effect = lower value 0.989 | locus YDR335W, strain msn5, stronger effect = lower value 0.987 | locus YDR388W, stronger effect = lower value 0.991 | locus YDR392W, strain spt3, stronger effect = lower value 0.984 | locus YDR502C, strain sam2, stronger effect = lower value 0.957 | locus YEL003W, strain gim4, stronger effect = lower value 1.01 | locus YEL037C, strain rad23, stronger effect = lower value 0.988 | locus YEL061C, strain CIN8 (second series), stronger effect = lower value 1 | locus YER015W, strain faa2, stronger effect = lower value 0.996 | locus YER016W, strain bim1, stronger effect = lower value 0.995 | locus YER110C, stronger effect = lower value 0.976 | locus YER111C, strain swi4, stronger effect = lower value 0.996 | locus YER155C, strain BEM2 (second series), stronger effect = lower value 1 | locus YER155C, strain BEM2, stronger effect = lower value 1 | locus YER167W, strain BCK2, stronger effect = lower value 1.01 | locus YFR010W, strain ubp6, stronger effect = lower value 1 | locus YGL078C, strain dbp3, stronger effect = lower value 0.985 | locus YGL086W, strain mad1, stronger effect = lower value 0.977 | locus YGL167C, strain pmr1, stronger effect = lower value 1.01 | locus YGL173C, strain kem1, stronger effect = lower value 1 | locus YGL227W, strain vid30, stronger effect = lower value 1 | locus YGL240W, strain doc1, stronger effect = lower value 1 | locus YGL248W, strain PDE1, stronger effect = lower value 0.998 | locus YGL253W, strain hxk2, stronger effect = lower value 1 | locus YGR135W, strain pre9, stronger effect = lower value 0.952 | locus YGR229C, strain SMI1, stronger effect = lower value 0.981 | locus YGR252W, strain gcn5, stronger effect = lower value 0.845 | locus YHR013C, strain ard1, stronger effect = lower value 0.993 | locus YHR027C, strain rpn1, stronger effect = lower value 0.997 | locus YHR030C, strain SLT2, stronger effect = lower value 1.02 and 0.977 | locus YHR079C, strain IRE1 (second series), stronger effect = lower value 0.991 | locus YHR079C, strain IRE1, stronger effect = lower value 0.986 | locus YHR094C, strain hxt1, stronger effect = lower value 0.989 | locus YHR129C, strain ARP1, stronger effect = lower value 1 | locus YHR142W, strain chs7, stronger effect = lower value 0.993 | locus YHR200W, strain rpn10, stronger effect = lower value 0.982 | locus YIL066C, strain RNR3, stronger effect = lower value 1.01 | locus YIL073C, strain SPO22, stronger effect = lower value 0.992 | locus YIL125W, strain kgd1, stronger effect = lower value 0.992 | locus YIR030C, strain dcg1, stronger effect = lower value 0.994 | locus YJL092W, strain hpr5, stronger effect = lower value 1 | locus YJL095W, strain BCK1 (second series), stronger effect = lower value 0.994 | locus YJL095W, strain BCK1, stronger effect = lower value 0.982 and 0.983 | locus YJL115W, strain asf1, stronger effect = lower value 0.989 | locus YJL129C, strain trk1, stronger effect = lower value 0.985 | locus YJL134W, strain LCB3, stronger effect = lower value 0.997 | locus YJL154C, strain vps35, stronger effect = lower value 0.999 | locus YJL164C, strain tpk1, stronger effect = lower value 0.981 | locus YJL166W, strain qcr8, stronger effect = lower value 0.983 | locus YJL168C, strain set2, stronger effect = lower value 0.985 | locus YJL187C, strain SWE1 (second series), stronger effect = lower value 0.984
